Where “and” joins values, the source holds several entries; their conditions need not be identical. Equal entries are not always repeated. Results filed as inconclusive are left out. Calls of active or inactive are those of the source.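 The calls were made as follows, unless noted: active = normalized viability below 100% at a tested concentration; inactive = the rest.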
Legend:
[1] = viability loss in pontine glioma line – cell-based, SU-DIPG-XVII, MIPE5.0, CellTiter-Glo, qHTS, dose response (AID 1347060; cut-off not given, nearly all actives have AC50 up to about 26 µM;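 as to AC50: cells exposed to compound for 48 hours before viability readout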); details: CellTiter-Glo ATP luminescence
[2] = viability loss in pontine glioma line – cell-based, SU-DIPG-XIII, MIPE4.0, CellTiter-Glo, qHTS, dose response (AID 1347061; cut-off not given, nearly all actives have AC50 up to about 37 µM;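 also: cells exposed to compound for 48 hours before readout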); details: CellTiter-Glo ATP luminescence
[3] = viability loss in pontine glioma line – cell-based, JHH-DIPG-1, MIPE4.0, CellTiter-Glo, qHTS, dose response (AID 1347062; cut-off not given, nearly all actives have AC50 up to about 27 µM;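 as to AC50: cells exposed to compound for two days before readout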); details: JHH-DIPG-1 viability, CellTiter-Glo ATP luminescence
[4] = viability loss in pontine glioma line – cell-based, SU-DIPG-IV, MIPE4.0, CellTiter-Glo, qHTS, dose response (AID 1347063; cut-off not given, nearly all actives have AC50 up to about 30 µM;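 also: compound exposure lasted 48 hours before the viability readout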); details: CellTiter-Glo ATP luminescence
[5] = viability loss in pontine glioma line – cell-based, SU-DIPG-XXV, MIPE5.0, CellTiter-Glo, qHTS, dose response (AID 1347065; cut-off not given, nearly all actives have AC50 up to about 26 µM;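 also: cells exposed to compound for 48 hours before ATP readout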); details: CellTiter-Glo ATP luminescence
[6] = growth inhibition of DIPG cells – cell-based, MIPE4.0 library, CellTiter-Glo luminescence, qHTS (AID 1347066; cut-off not given, nearly all actives have AC50 up to about 30 µM;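 also: cells exposed to compound for 48 hours before readout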); details: SU-DIPG-VI viability, CellTiter-Glo ATP luminescence
[7] = JHH-DIPG-1 glioma cell viability, MIPE5.0 library, CellTiter-Glo luminescence, qHTS (AID 1347067; cut-off not given, nearly all actives have AC50 up to about 26 µM;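 also: cells exposed to compound for 48 hours before readout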); details: JHH-DIPG-1 glioma viability, CellTiter-Glo ATP luminescence
[8] = growth inhibition of DIPG cells – cell-based, MIPE5.0 library, qHTS (AID 1347068; cut-off not given, nearly all actives have IC50 up to about 30 µM); details: SU-DIPG-XXV viability
[9] = viability loss with induced miR-34 in A549 – imaging, A549 dox-inducible miR-34, nuclei and caspase counts, primary screen (AID 1347080;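 active = compounds whose cell count with miR-34 switched on is under 0.7 times the count with it off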); details: A549 miR-34 inducible, Hoechst nuclei count, 48 h
[10] = compounds altering HSF1 focus formation in cells – imaging, Selleck Cancer Library (AID 1347162; in the data active = plate-normalised HSF1 focus index below about 0.46); details: human cells, HSF1 nuclear foci imaging, at 10 µM; SSMD: measured here: HSF1 foci SSMD mean; cell count: measured here: cell number; plate-normalised HSF1 focus index: stronger effect = lower value
[11] = drug combination growth inhibition, ovarian cancer – cell-based, oncology-focused library, rucaparib conditional, profiling panel (AID 1508598); details: patient-derived ovarian cancer cells, CellTiter-Glo viability, 144 h, stronger effect = lower value
[12] = MELAS cybrid and Rieske KO viability enhancers – cell-based, MELAS cybrids, Rieske KO mouse fibroblasts, CellTiter-Glo, primary screen (AID 1508586;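 active = mean z-score across replicates of 1.96 or higher in either the MELAS or the Rieske mutant cell line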;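 also: z relative to plate mean and SD of compound and empty wells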); details: low glucose
[13] = stronger effect = lower value, cell number ratio, induced over uninduced
[14] = measured here: relative caspase fold change +Dox/-Dox
[15] = measured here: total cells with miR-34 induction, stronger effect = lower value
[16] = measured here: total cells without miR-34 induction
[17] = at 0.000305 µM, OCI-C5x cells, with rucaparib 10 µM, 100% = cells with rucaparib alone
[18] = at 0.000305 µM, OCI-C5x cells, without rucaparib
[19] = at 0.000305 µM, OCI-P5x cells, with rucaparib 20 µM, 100% = cells with rucaparib alone
[20] = at 0.000305 µM, OCI-P5x cells, without rucaparib
[21] = at 0.00122 µM, OCI-C5x cells, with rucaparib 10 µM, 100% = cells with rucaparib alone
[22] = at 0.00122 µM, OCI-C5x cells, without rucaparib
[23] = at 0.00122 µM, OCI-P5x cells, with rucaparib 20 µM, 100% = cells with rucaparib alone
[24] = at 0.00122 µM, OCI-P5x cells, without rucaparib
[25] = at 0.00488 µM, OCI-C5x cells, with rucaparib 10 µM, 100% = cells with rucaparib alone
[26] = at 0.00488 µM, OCI-C5x cells, without rucaparib
[27] = at 0.00488 µM, OCI-P5x cells, with rucaparib 20 µM, 100% = cells with rucaparib alone
[28] = at 0.00488 µM, OCI-P5x cells, without rucaparib
[29] = at 0.0195 µM, OCI-C5x cells, with rucaparib 10 µM, 100% = cells with rucaparib alone
[30] = at 0.0195 µM, OCI-C5x cells, without rucaparib
[31] = at 0.0195 µM, OCI-P5x cells, with rucaparib 20 µM, 100% = cells with rucaparib alone
[32] = at 0.0195 µM, OCI-P5x cells, without rucaparib
[33] = at 0.0781 µM, OCI-C5x cells, with rucaparib 10 µM, 100% = cells with rucaparib alone
[34] = at 0.0781 µM, OCI-C5x cells, without rucaparib
[35] = at 0.0781 µM, OCI-P5x cells, with rucaparib 20 µM, 100% = cells with rucaparib alone
[36] = at 0.0781 µM, OCI-P5x cells, without rucaparib
[37] = at 0.313 µM, OCI-C5x cells, with rucaparib 10 µM, 100% = cells with rucaparib alone
[38] = at 0.313 µM, OCI-C5x cells, without rucaparib
[39] = at 0.313 µM, OCI-P5x cells, with rucaparib 20 µM, 100% = cells with rucaparib alone
[40] = at 0.313 µM, OCI-P5x cells, without rucaparib
[41] = at 1.25 µM, OCI-C5x cells, with rucaparib 10 µM, 100% = cells with rucaparib alone
[42] = at 1.25 µM, OCI-C5x cells, without rucaparib
[43] = at 1.25 µM, OCI-P5x cells, with rucaparib 20 µM, 100% = cells with rucaparib alone
[44] = at 1.25 µM, OCI-P5x cells, without rucaparib
[45] = at 5 µM, OCI-C5x cells, with rucaparib 10 µM, 100% = cells with rucaparib alone
[46] = at 5 µM, OCI-C5x cells, without rucaparib
[47] = at 5 µM, OCI-P5x cells, with rucaparib 20 µM, 100% = cells with rucaparib alone
[48] = at 5 µM, OCI-P5x cells, without rucaparib
[49] = MELAS cybrid survival, CellTiter-Glo 48 h, stronger effect = higher value
[50] = Rieske KO mouse fibroblast survival, CellTiter-Glo 72 h

NC[C@H]1O[C@H](O[C@@H]2[C@H](O)[C@@H](O[C@H]3O[C@H](CO)[C@@H](O)[C@H](N)[C@H]3O)[C@H](N)C[C@@H]2N)[C@H](O)[C@@H](O)[C@@H]1O
inactive: outcome [1] | outcome [2] | outcome [3] | outcome [4] | outcome [5] | outcome [6] | outcome [7] | outcome [8]

CC(C)[C@H](C(=O)Nc1ccc(C(=O)NO)cc1)c1ccccc1
1930: cell count [9, 16]
1.7: fold change [9, 14]
inactive: fold change [9, 13] 0.834 | plate-normalised HSF1 focus index [10] 0.833 | viability [11, 17] 112% | viability [11, 18] 136% | viability [11, 19] 105% | viability [11, 20] 114% | viability [11, 21] 116% | viability [11, 22] 139% | viability [11, 23] 102% | viability [11, 24] 116% | viability [11, 25] 104% | viability [11, 26] 135% | viability [11, 28] 107% | viability [11, 29] 101% | viability [11, 30] 139% | viability [11, 32] 110% | viability [11, 34] 145%
7300: cell count [10]
active: AC50 [1] 1.86 µM | AC50 [2] 3.72 µM | AC50 [3] 1.87 µM | AC50 [4] 2.35 µM | AC50 [5] 1.32 µM | AC50 [6] 0.833 µM | viability [11, 27] 87.9% | viability [11, 31] 89.2% | viability [11, 33] 99.7% | viability [11, 35] 82.7% | viability [11, 36] 92.5% | viability [11, 37] 46.8% | viability [11, 38] 41.1% | viability [11, 39] 49.2% | viability [11, 40] 66.8% | viability [11, 41] 10.3% | viability [11, 42] 11% | viability [11, 43] 31.4% | viability [11, 44] 39.9% | viability [11, 45] 5.04% | viability [11, 46] 5.5% | viability [11, 47] 2.82% | viability [11, 48] 3.14%
1610: cell count [9, 15]
-4.69: SSMD [10]

NC(=O)c1cccc(-c2cccc(OC(=O)NC3CCCCC3)c2)c1
1.45 and 0.843: fold change [9, 14]
5620 and 8620: cell count [9, 15]
inactive: outcome [1] | outcome [2] | outcome [3] | outcome [4] | outcome [5] | outcome [6] | outcome [7] | outcome [8] | fold change [9, 13] 1.39 and 0.902 | z-score [12, 49] -0.288
4040 and 9560: cell count [9, 16]
-0.11: z-score [12, 50]

COc1ccc(OC)c(-c2nnc3ccc(-c4ccc(OC)c(O[C@@H]5CCOC5)c4)nn23)c1
active: AC50 [1] 2.95 µM | AC50 [2] 26.4 µM | AC50 [3] 7.43 µM | AC50 [4] 14.8 µM | AC50 [5] 2.63 µM | AC50 [6] 11.8 µM

CCN1CCN(CC(=O)Nc2ccc(-c3cccc4c(=O)cc(N5CCOCC5)oc34)c3sc4ccccc4c23)CC1
active: AC50 [1] 9.1 µM | AC50 [2] 18.7 µM | AC50 [3] 16.6 µM | AC50 [4] 11.8 µM | AC50 [5] 6.45 µM | AC50 [6] 5.9 µM | AC50 [7] 12.9 µM

CC(C)n1cnc2c(NCCc3ccc(O)cc3)nc(-c3csc4ccccc34)nc21
7140: cell count [9, 16]
0.499: z-score [12, 50]
0.471: fold change [9, 14]
inactive: outcome [8] | fold change [9, 13] 0.908 | z-score [12, 49] -0.0908
active: AC50 [1] 18.6 µM | AC50 [2] 7.43 µM | AC50 [3] 18.7 µM | AC50 [4] 10.5 µM | AC50 [5] 18.6 µM | AC50 [6] 20.9 µM | AC50 [7] 13.2 µM
6480: cell count [9, 15]

C1Cc2[nH]nc(-c3nn[nH]n3)c2C1
inactive: outcome [1] | outcome [2] | outcome [3] | outcome [4] | outcome [5] | outcome [6] | outcome [7] | outcome [8]

O=C(NCCCNc1nc(Nc2cccc(NC(=O)N3CCCC3)c2)ncc1I)c1cccs1
-0.479: z-score [12, 50]
-3.5: SSMD [10]
7460: cell count [10]
inactive: fold change [9, 13] 0.948 | plate-normalised HSF1 focus index [10] 0.877 | z-score [12, 49] -0.385 | viability [11, 17] 115% | viability [11, 18] 106% | viability [11, 21] 116% | viability [11, 22] 102% | viability [11, 25] 110% | viability [11, 28] 103% | viability [11, 29] 112% | viability [11, 30] 102% | viability [11, 31] 104% | viability [11, 32] 101% | viability [11, 33] 123% | viability [11, 34] 112% | viability [11, 36] 106% | viability [11, 37] 137% | viability [11, 38] 120% | viability [11, 41] 122% | viability [11, 42] 120% | viability [11, 46] 127%
2780: cell count [9, 15]
2940: cell count [9, 16]
1.03: fold change [9, 14]
active: AC50 [1] 16.6 µM | AC50 [2] 20.9 µM | AC50 [3] 23.5 µM | AC50 [4] 14.8 µM | AC50 [5] 3.72 µM | AC50 [6] 20.9 µM | viability [11, 19] 91.2% | viability [11, 20] 89.1% | viability [11, 23] 97.1% | viability [11, 24] 94.8% | viability [11, 26] 97.8% | viability [11, 27] 97.7% | viability [11, 35] 99.5% | viability [11, 39] 98.3% | viability [11, 40] 99.8% | viability [11, 43] 85.2% | viability [11, 44] 99.1% | viability [11, 45] 76.6% | viability [11, 47] 68.2% | viability [11, 48] 91.4%

COc1nc(-c2ccc3c(c2)OCO3)n(-c2ccc(NC(=O)CSc3ccccc3)cc2)n1
0.993: SSMD [10]
6960: cell count [10]
inactive: outcome [1] | outcome [2] | outcome [3] | outcome [4] | outcome [5] | outcome [6] | outcome [8] | plate-normalised HSF1 focus index [10] 1.06
